PubChem BioAssay (Tox21)
Values joined by “and” are separate entries in the source; they are usually repeats but may differ in a detail not shown here. Identical values can stand only once. Results filed as inconclusive are left out. Active and inactive are the calls of the source. Unless noted, the call rests on the fitted dose curve; in most records, active means well fitted curve in the direction sought with a large enough effect in the repeat runs; inconclusive means weak or mixed curves; inactive means no such curve, though single readings can be large; an effect the other way counts as inactive or inconclusive.

Assays:
[1] = qHTS assay to identify small molecule antagonists of the estrogen receptor alpha (ER-alpha) signaling pathway using the BG1 cell line in the presence of 0.1 nM 17-beta-estradiol - cell viability counter screen (AID 1259241); further: nearly all actives have a fitted effect of over 40% in size
In short: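 Estradiol-stimulated (0.1 nM) VM7Luc4E2 cells exposed to compounds 22 hr; viability measured by fluorescence of cleaved CellTiter-Fluor substrate after 30 min.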

[2] = qHTS assay to identify small molecule antagonists of the androgen receptor (AR) signaling pathway using the MDA cell line in the presence of 0.5 nM R1881 - cell viability counter screen (AID 1259242); further: nearly all actives have a fitted effect of over 45% in size
In short: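 Live-cell protease fluorescence, CellTiter-Fluor, 30 min at 37C. Cells: MDA-kb2, 3,000/well, preincubated 5 hr. Compounds plus 0.5 nM R1881 final, 16 hr, 37C, 0% CO2.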

[3] = molecular target: Androgen receptor (Homo sapiens) (UniProt P10275); experiment: qHTS assay to identify small molecule antagonists of the androgen receptor (AR) signaling pathway using the MDA cell line in the presence of 0.5 nM R1881 (AID 1259243); further: nearly all actives have a fitted effect of over 50% in size; further: potency means the concentration at half of the fitted maximal effect
In short: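 MDA-kb2, MMTV-luc (AR/GR elements); 3,000 cells/well; cpd + 0.5 nM R1881 final; 16 hr 37C, 0% CO2; ONE-Glo 30 min RT; luminescence.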

[4] = molecular target: Estrogen receptor (Homo sapiens) (UniProt P03372); experiment: qHTS assay to identify small molecule antagonists of the estrogen receptor alpha (ER-alpha) signaling pathway using the BG1 cell line in the presence of 0.1 nM 17-beta-estradiol (AID 1259244); further: nearly all actives have a fitted effect of over 50% in size; further: potency means the concentration at half of the fitted maximal effect
In short: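 Luminescence after ONE-Glo (30 min, room temperature) measured ERE-luciferase activity in VM7Luc4E2 cells treated 22 h with compound and 0.1 nM final 17beta-estradiol as stimulator.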

[5] = qHTS assay to identify small molecule HDAC inhibitors (AID 1259364);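 further: wild-type HCT-116 cells with endogenous class I/II HDAC activity; top concentration of the series differs between compounds; nearly all actives have a fitted effect of over 45% in size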
In short: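 HCT-116 (wild type), 1,500 cells/well, overnight; compound 2 hr 37C 5% CO2; HDAC-Glo I/II reagent 30 min RT; luminescence readout.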

[6] = qHTS assay to identify small molecule agonists of the sonic hedgehog signaling (Shh) pathway - cell viability counter screen (AID 1259366); further: nearly all actives have a fitted effect of over 50% in size; further: potency means the concentration at half of the fitted maximal effect
In short: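 Same-well cytotoxicity read. Gli1-Luc reporter 3T3 cells; compounds 24hr, 37C/5% CO2; CellTiter-Fluor fluorescence.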

[7] = qHTS assay to identify small molecule antagonists of the sonic hedgehog signaling (Shh) pathway - cell viability counter screen (AID 1259367); further: nearly all actives have a fitted effect of over 55% in size; further: potency means the concentration at half of the fitted maximal effect
In short: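 Tox21 library chemicals were tested on a Gli1-Luc NIH/3T3 clone (2,000 cells/well) stimulated by conditioned medium; viability was quantified as fluorescence from CellTiter-Fluor reagent added at 23 hr.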

[8] = qHTS assay to identify small molecule agonists of the sonic hedgehog signaling (Shh) pathway (AID 1259368; calls by dose curve;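 further: NIH/3T3-derived 3T3Gli1-Luc cells carrying a stable Gli1-driven firefly luciferase reporter; series mostly up to about 92 µM; nearly all actives have a fitted effect of over 15% in size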)
In short: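 Read-out: firefly luciferase luminescence from a Gli1 response element reporter stably integrated in NIH/3T3-derived 3T3Gli1-Luc cells, measured 30 min at room temperature after reagent addition. Compound exposure lasted 24 hr at 37 C, 5% CO2.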

[9] = qHTS assay to identify small molecule phospholipidosis (PLD) inducers (AID 1259344; active means well fitted curve in the direction sought with a large enough effect; an effect the other way counts as inactive or inconclusive)
In short: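 Image-based: LipidTOX Red pit count/intensity per well and per cell; HepG2, 24 h compound at 37 C, PFA fixation, Hoechst counterstain.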

[10] = qHTS assay to identify small molecule HDAC inhibitors - cell viability counter screen (AID 1259365); further: series mostly up to about 92 µM; nearly all actives have a fitted effect of over 50% in size
In short: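 After overnight seeding at 1,500 cells per well, wild-type HCT-116 cultures took up compounds in DMSO for 2hr at 37 C. Viable cell content came from luminescence with CellTiter-Glo.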
On the % scale 0 is the no-effect control and ±100 the full control effect.

Sequence of Estrogen receptor (Homo sapiens) (P03372 whole entry, looked up): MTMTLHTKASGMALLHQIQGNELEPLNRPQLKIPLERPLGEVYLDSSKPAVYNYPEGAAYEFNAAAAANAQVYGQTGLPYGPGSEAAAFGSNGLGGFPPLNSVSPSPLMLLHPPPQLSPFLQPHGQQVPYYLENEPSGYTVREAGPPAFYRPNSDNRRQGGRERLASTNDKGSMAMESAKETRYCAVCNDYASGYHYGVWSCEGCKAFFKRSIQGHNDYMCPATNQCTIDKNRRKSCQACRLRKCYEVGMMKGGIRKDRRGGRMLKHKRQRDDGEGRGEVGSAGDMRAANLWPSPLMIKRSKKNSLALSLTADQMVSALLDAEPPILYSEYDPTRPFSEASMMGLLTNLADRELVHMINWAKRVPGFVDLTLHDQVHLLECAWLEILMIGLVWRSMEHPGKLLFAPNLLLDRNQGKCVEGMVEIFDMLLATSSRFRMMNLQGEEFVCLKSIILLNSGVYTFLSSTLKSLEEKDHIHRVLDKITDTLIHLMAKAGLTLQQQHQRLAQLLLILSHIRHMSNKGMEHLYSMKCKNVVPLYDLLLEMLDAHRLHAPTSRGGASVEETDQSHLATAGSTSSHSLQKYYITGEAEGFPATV
Sequence of Androgen receptor (Homo sapiens) (P10275 whole entry, looked up): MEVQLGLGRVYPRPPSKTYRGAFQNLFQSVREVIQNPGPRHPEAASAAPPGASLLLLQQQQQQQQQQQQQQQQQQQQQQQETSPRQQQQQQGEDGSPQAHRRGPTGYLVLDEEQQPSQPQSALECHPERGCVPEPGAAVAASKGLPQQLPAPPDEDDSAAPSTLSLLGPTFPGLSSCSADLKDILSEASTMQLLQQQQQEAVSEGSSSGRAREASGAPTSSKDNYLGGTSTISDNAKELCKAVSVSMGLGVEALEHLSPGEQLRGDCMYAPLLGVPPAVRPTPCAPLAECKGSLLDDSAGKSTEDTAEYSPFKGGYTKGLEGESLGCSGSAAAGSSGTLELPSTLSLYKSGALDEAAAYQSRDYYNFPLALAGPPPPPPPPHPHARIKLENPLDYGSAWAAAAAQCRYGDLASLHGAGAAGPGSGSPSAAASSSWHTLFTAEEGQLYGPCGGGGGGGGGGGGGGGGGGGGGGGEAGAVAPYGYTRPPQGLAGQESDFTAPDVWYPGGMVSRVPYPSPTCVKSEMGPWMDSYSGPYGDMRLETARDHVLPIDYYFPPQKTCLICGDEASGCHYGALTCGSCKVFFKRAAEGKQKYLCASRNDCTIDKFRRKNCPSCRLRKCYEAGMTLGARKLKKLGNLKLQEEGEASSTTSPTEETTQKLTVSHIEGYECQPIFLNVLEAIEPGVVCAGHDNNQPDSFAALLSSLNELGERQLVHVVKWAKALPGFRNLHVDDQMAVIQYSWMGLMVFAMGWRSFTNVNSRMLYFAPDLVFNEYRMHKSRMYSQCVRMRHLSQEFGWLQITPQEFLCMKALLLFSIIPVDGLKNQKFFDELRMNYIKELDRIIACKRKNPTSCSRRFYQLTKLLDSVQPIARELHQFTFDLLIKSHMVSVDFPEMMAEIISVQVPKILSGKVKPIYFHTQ

CCCOC(=O)c1cncn1C(C)c1ccccc1 (stereo unspecified)
inactive: outcome [1] | Potency [2] | Potency [3] | Potency [4] | Potency [5] | Potency [6] | Potency [7] | outcome [8]

Cc1ccc(-c2nc3ccc(C)cn3c2CC(=O)N(C)C)cc1
inactive: outcome [1] | Potency [2] | Potency [4] | Potency [9] | Potency [5] | outcome [10]

CCSC(=O)Cl
inactive: outcome [1] | Potency [2] | Potency [3] | Potency [4] | Potency [5] | outcome [10] | Potency [6] | Potency [7]

CCOC1Oc2ccc(OS(C)(=O)=O)cc2C1(C)C (stereo unspecified)
inactive: outcome [1] | Potency [2] | Potency [5] | outcome [10] | Potency [6] | Potency [7] | outcome [8]
active: Potency [3] 60.6 µM | Potency [4] 54 µM

CC(C)(N)Cc1ccccc1Cl
inactive: outcome [1] | Potency [2] | Potency [3] | Potency [4] | Potency [5] | Potency [6] | Potency [7] | outcome [8]

CN(C)CCc1c[nH]c2cccc(OP(=O)(O)O)c12
inactive: outcome [1] | Potency [2] | Potency [4] | Potency [9] | Potency [5] | outcome [10] | Potency [6]

CC[C@H](N)c1ccccc1
inactive: outcome [1] | Potency [2] | Potency [3] | Potency [4] | Potency [5] | outcome [10] | Potency [6] | Potency [7] | outcome [8]

CNC(=O)Oc1ccccc1C(C)C
inactive: outcome [1] | Potency [2] | Potency [3] | Potency [4] | Potency [5] | outcome [10] | Potency [6]

Clc1cc2c(cc1Cl)Oc1cc(Cl)c(Cl)cc1O2
inactive: activity change, negative = cytotoxicity [1] -0.812% [at 0.349 µM] | viability change, negative = cytotoxic [2] -3.69% [at 0.349 µM] | activity, negative = inhibition [3] 16.7% [at 0.349 µM] | activity change, negative = inhibition [5] 0.908% [at 0.349 µM] | activity change, negative = cytotoxicity [10] 6.76% [at 0.349 µM] | viability change, negative = cytotoxic [6] -1.46% [at 0.349 µM] | viability change, negative = cytotoxic [7] 1.51% [at 0.349 µM] | activity change [8] 0.117% [at 0.349 µM]

CC(Cc1ccccc1)NCCCCl (stereo unspecified)
inactive: outcome [1] | Potency [2] | Potency [3] | Potency [4] | Potency [5] | outcome [10] | Potency [6]

O=S1(=O)OCCO1
inactive: outcome [1] | Potency [2] | Potency [3] | Potency [5] | outcome [10] | Potency [6] | Potency [7]

CCN[C@@H](C)Cc1ccccc1
inactive: outcome [1] | Potency [2] | Potency [3] | Potency [4] | Potency [9] | Potency [5] | outcome [10] | Potency [6] | Potency [7]

COc1ccc(C=O)cc1O
inactive: outcome [1] | Potency [2] | Potency [3] | Potency [4] | Potency [5] | Potency [6] | outcome [8]

O=C(Cl)/C=C/C(=O)Cl
inactive: outcome [1] | Potency [2] | Potency [3] | Potency [4] | Potency [5] | outcome [10] | Potency [7] | outcome [8]

CCCOc1nn(C(=O)NS(=O)(=O)c2ccccc2C(=O)OC)c(=O)n1C
inactive: outcome [1] | Potency [2] | Potency [3] | Potency [5] | outcome [10] | Potency [6] | Potency [7] | outcome [8]

C[C@H]1CCCC(=O)CCC/C=C/c2cc(O)cc(O)c2C(=O)O1
inactive: outcome [1] | Potency [2] | Potency [5] | outcome [10] | outcome [8]
active: Potency [3] 20.9 µM | Potency [4] 23.4 µM and 25.2 µM | Potency [6] 20.9 µM | Potency [7] 23.4 µM

CCC(C(N)=O)N1CCCC1=O (stereo unspecified)
inactive: outcome [1] | Potency [2] | Potency [4] | Potency [9] | Potency [5] | outcome [10] | Potency [6] | Potency [7]

Clc1ccc(C(Cl)(Cl)Cl)cn1
inactive: outcome [1] | Potency [2] | Potency [3] | Potency [4] | Potency [5] | outcome [10] | Potency [6] | Potency [7] | outcome [8]

BrCc1ccc(Br)cc1
inactive: outcome [1] | Potency [2] | Potency [3] | Potency [4] | Potency [5] | Potency [6] | Potency [7] | outcome [8]

CC[C@@H](CO)NC(=O)[C@@H]1C=C2c3cccc4[nH]cc(c34)C[C@H]2N(C)C1
inactive: outcome [1] | Potency [2] | Potency [3] | Potency [4] | Potency [9] | Potency [5] | outcome [10] | Potency [6] | outcome [8]

CC(C)N(Cc1ccccc1)C(=O)C(C)(C)C
inactive: outcome [1] | Potency [2] | Potency [3] | Potency [5] | outcome [10] | Potency [6] | Potency [7]

[O-][Br+2]([O-])O
inactive: outcome [1] | Potency [2] | Potency [3] | Potency [4] | Potency [5] | outcome [10] | Potency [6] | Potency [7] | outcome [8]

CCc1ccc(C2CCNCC2)cc1
inactive: outcome [1] | Potency [2] | Potency [3] | Potency [4] | Potency [5] | Potency [6] | Potency [7] | outcome [8]

O=C(NC(O)C(Cl)(Cl)Cl)NC(O)C(Cl)(Cl)Cl (stereo unspecified)
inactive: outcome [1] | Potency [2] | Potency [4] | Potency [9] | Potency [5] | outcome [10] | Potency [6] | Potency [7]

COC(=O)c1ccc(CBr)cc1
inactive: outcome [1] | Potency [2] | Potency [3] | Potency [4] | outcome [10] | Potency [6] | Potency [7] | outcome [8]

CCC(CC)(CNC(=O)CCCO)c1cccc(OC)c1
inactive: outcome [1] | Potency [2] | Potency [3] | Potency [4] | Potency [5] | outcome [10] | Potency [6] | Potency [7] | outcome [8]

CCN(CC)C1CCCCC1
inactive: outcome [1] | Potency [2] | Potency [3] | Potency [4] | Potency [5] | outcome [10] | Potency [7] | outcome [8]
